Bioassay records deposited in PubChem by The Scripps Research Institute Molecular Screening Center.
Fam108B inh: counter-screen for RBBP9 inhibitors: inhibitors of mouse Fam108B; recombinant Fam108B, FP-Rh probe fluorescence polarization; inhibition, % at 9.51 µM; 300,000 compounds, 0.33% hits; AID 1947;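 active = inhibition above the screen mean inhibition plus 3 SD, computed separately per campaign, cut at about 18% in these data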;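 note: inhibitors lower polarization as less probe binds the enzyme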
GSTO1 counter: GSTO1 inhibition, counter-screen for RBBP9 inhibitors; P78417; recombinant GSTO1, activity-based probe fluorescence polarization; inhibition, % at 5.96 µM; 300,000 compounds, 1.1% hits; AID 1974;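 active = inhibition above the campaign mean inhibition plus 3 SD, cut at about 35% in these data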
PME-1 inh: blocks human protein phosphatase methylesterase 1; inhibition, % at 5.9 µM; AID 2130; recombinant PME-1, FP-Rh probe fluorescence polarization; 320,000 compounds, 0.53% hits;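 active = inhibition above the campaign mean of all compounds plus 3 SD, cut at about 26% in these data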;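 note: competitive labeling of PME-1 active site by serine hydrolase directed probe; inhibitors block probe labeling so polarization falls and inhibition rises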
LYPLA2 counter: LYPLA2 (human) inhibition in PME1 counter-screen; O95372; recombinant LYPLA2, FP-Rh probe fluorescence polarization; inhibition, % at 5.9 µM; 320,000 compounds, 0.38% hits; AID 2177;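 active = inhibition above the screen-wide mean plus 3 SD, limit set per campaign, cut at about 26% in these data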
Target sequence (O95372 whole entry, looked up): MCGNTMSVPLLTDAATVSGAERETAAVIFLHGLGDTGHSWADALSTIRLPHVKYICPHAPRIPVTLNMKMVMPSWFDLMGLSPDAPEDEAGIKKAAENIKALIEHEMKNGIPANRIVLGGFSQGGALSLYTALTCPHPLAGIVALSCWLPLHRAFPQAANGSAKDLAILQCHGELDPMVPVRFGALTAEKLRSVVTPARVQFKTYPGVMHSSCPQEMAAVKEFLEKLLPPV
PREPL inh: inhibits the human prolyl oligopeptidase-like enzyme. inhibition, % at 5.96 µM. AID 2751. Q4J6C6. 320,000 compounds, 0.68% hits. recombinant PREPL, fluorescence polarization activity-based probe
LYPLA1 counter: blocks human lysophospholipase 1, a PME1 counter-screen. recombinant LYPLA1, FP-Rh probe fluorescence polarization. inhibition, % at 5.9 µM. O75608. 320,000 compounds, 0.16% hits;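 active = inhibition above the mean of all tested compounds plus 3 SD, set per campaign, cut at about 14% in these data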;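 note: inhibitors block serine hydrolase probe labeling of LYPLA1 so polarization falls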
PREPL confirm: human PREPL inhibition, confirmation; shares compounds with PREPL inh; recombinant PREPL, fluorescence polarization activity probe; inhibition, % at 5.96 µM; 2,000 compounds, 67% hits; AID 2803
Hits are given with their value; - = inactive; . = not tested or not shown. Rows were chosen to be rich in hits. Some 2% of all compounds tested hit in one or more screens of this group. Cut-off read from the data, not from the text of the source, unless noted: active = inhibition above about 43%; inactive = the rest.

SMILES	Fam108B inh	GSTO1 counter	PME-1 inh	LYPLA2 counter	PREPL inh	LYPLA1 counter	PREPL confirm
Cc1cc[n+](CC(=O)c2ccccc2)c2ccccc12	-	-	-	-	59.8	-	-
CCCCN1C(=N)N([C@@H](CCC)CN2CCC[C@H]2CN2C(N)=NC[C@@H]2Cc2ccccc2)C[C@H]1[C@H](C)CC	.	.	.	.	45	.	47
CCN(CC)CCCN1C=C2C(=O)C(C)(OC(=O)CCc3ccccc3)C(=O)C=C2C=C1c1ccc(C#N)cc1 (centres undefined)	-	-	-	-	43	-	-
c1ccc(C2Nc3ccccc3C3OCCCC23)cc1 (centres undefined)	-	-	-	-	-	-	.
Cc1ccc(NC2=CC(=O)C(=O)c3ccccc32)c(C)c1	.	.	-	-	47.0	-	-
CN(C)c1nc(-c2ccccn2)nnc1-c1ccccc1	-	-	-	-	52	-	79
Cc1c(Br)c([N+](=O)[O-])nn1C(C)C(=O)N1CCc2ccccc2C1 (centres undefined)	-	-	-	-	-	-	.
Fc1ccccc1Cc1noc(CN(Cc2ccccn2)CC2CCCO2)n1 (centres undefined)	-	-	-	-	51	-	-
COC(=O)c1cc(C(=O)OC)cc(-n2c(C)cc(C(=O)CC#N)c2C)c1	-	-	-	-	-	-	.
CC(=O)Nc1ccc(CN2CCCC(C(=O)c3ccc(C(F)(F)F)cc3)C2)cc1 (centres undefined)	-	-	-	-	-	-	.
CC1(c2ccc(OC(F)F)cc2)NC(=O)N(/N=C/c2c(O)ccc3ccccc23)C1=O (centres undefined)	-	-	-	-	-	-	.
CCN(CCCNC(=O)C1c2ccccc2C(=O)N(CCOC)C1c1ccc(F)cc1)Cc1ccccc1 (centres undefined)	-	-	-	-	49.1	-	-
CCNC(=O)/C(C#N)=C/c1c(N2CCN(c3ccccc3)CC2)nc2c(C)cccn2c1=O	-	-	-	-	-	-	.
COc1ccc2c(CC(=O)Nc3ccc(N4CCOCC4)cc3)coc2c1	-	-	-	-	53.7	-	59.5
C=CCOc1ccc(CN(C)C(=O)CNC(=O)c2ccc(-c3ccccc3)cc2)cc1	-	-	-	-	-	-	.
CC(=O)N1c2ccccc2C2CCCC[C@H]21 (some centres undefined)	.	.	-	-	-	-	.
CCCCCCc1ccc(OC(=O)c2ccncc2)cc1	-	-	-	-	-	-	.
CC(C)NC(=O)c1sc(=S)n2c1[nH]c(=O)c1ccc(C(=O)NCCc3ccc(Cl)cc3)cc12	-	-	-	-	70.5	-	80.0
CCn1c(NCc2ccc(OC)cc2)nc2ccccc21	-	-	-	-	-	-	.
Fc1cccc(Nc2nc3ccccc3n3nnnc23)c1	-	-	-	-	-	-	.
